# Screens: PubChem BioAssay, National Center for Advancing Translational Sciences (NCATS)
# Shiga inhibitor – inhibitors of Shiga toxin in Vero cells; AID 2315; 290,000 tested, 9.2% active; inhibition, % at 38.7 µM; Vero cells, Shiga toxin protein synthesis inhibition reporter; in the data active = inhibition mostly above about 28%, no sharp cut-off; inactive = mostly below about 43%; note: 0% is about no effect
# LmPK inhibitor – blocks Leishmania mexicana pyruvate kinase activity; Q27686; Potency, µM (titrated, usually from 57.5 µM), inactives show top-dose activity change, negative = inhibition, most hits filed as inhibitors; purified LmPK, Kinase-Glo ATP luminescence, 1 h; 290,000 tested, 0.37% active; AID 1721; note: potency is the fitted concentration of half-maximal effect; % is set by controls: 0 for no effect and ±100 for the full control effect
# Target sequence (Q27686 whole entry, looked up): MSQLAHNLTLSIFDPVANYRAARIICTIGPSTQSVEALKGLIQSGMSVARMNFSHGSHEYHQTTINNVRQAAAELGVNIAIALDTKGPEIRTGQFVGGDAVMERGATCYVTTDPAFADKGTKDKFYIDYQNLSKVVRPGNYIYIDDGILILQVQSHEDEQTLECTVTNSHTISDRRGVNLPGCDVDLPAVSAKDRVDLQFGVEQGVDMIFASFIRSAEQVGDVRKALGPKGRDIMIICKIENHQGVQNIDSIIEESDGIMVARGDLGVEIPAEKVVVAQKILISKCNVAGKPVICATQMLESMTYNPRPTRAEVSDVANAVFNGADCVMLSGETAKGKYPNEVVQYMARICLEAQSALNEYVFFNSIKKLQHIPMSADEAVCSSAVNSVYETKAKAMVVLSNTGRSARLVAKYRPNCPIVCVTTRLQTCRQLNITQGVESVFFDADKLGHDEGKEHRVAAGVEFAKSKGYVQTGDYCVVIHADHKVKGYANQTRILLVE
#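 Kinase-Glo luminescence read after 1 h RT reaction of 0.1 nM LmPK with 0.5 mM PEP and 0.1 mM ADP. Activity scaled between uninhibited and enzyme-free controls.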
# Tb PYK inh – blocks Trypanosoma brucei pyruvate kinase; TbPYK enzyme, Kinase-Glo Plus ATP luminescence, 45 min; Potency, µM (titrated, usually from 76.8 µM), inactives show at the top dose activity, negative = inhibition, hits mostly inhibitors; 410,000 tested, 0.12% active; AID 624173; note: potency is the fitted concentration of half-maximal effect; % is set by controls: 0 for no effect and ±100 for the full control effect; nearly all actives have a fitted effect of over 50% in size
#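 Luminescence from Kinase-Glo Plus, added after a 45-minute room-temperature reaction, served as the end-point read-out. The enzyme and substrate were preincubated with compound before ADP (130 uM final) initiated turnover. Concentration-effect curves came from normalized qHTS data.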
# Sm TGR block – S. mansoni TGR enzyme inhibition | Q962Y6 | purified TGR, DTNB reduction, TNB absorbance 405 nm | Potency, µM (series often up to 114 µM), for the others: top-dose activity change, negative = inhibition, hits mostly inhibitors | 360,000 tested, 3% active; note: potency is the fitted concentration of half-maximal effect; % is set by controls: 0 for no effect and ±100 for the full control effect; nearly all actives have a fitted effect of over 60% in size
#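 First, TGR (20 nM dispensed) and NADPH were mixed with compound. Second, a 15 min room-temperature incubation followed. Third, further NADPH and then DTNB were added to start the reaction. Finally, TNB absorbance was monitored kinetically.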
# Cycloheximide cs – counter-screen for Shiga toxin inhibitors: cycloheximide protein synthesis inhibition. cell reporter, cycloheximide protein synthesis inhibition counterscreen. max response, %. 300,000 tested, 12% active; in the data active = max response mostly above about 13%, no sharp cut-off; inactive = mostly below about 14%; note: read at 38.3 µM for the half of the compounds with a filed dose; 0% is about no effect
# FBPA Giardia inh – inhibitors of Giardia lamblia fructose-1,6-bisphosphate aldolase. AID 2451. Potency, µM (highest dose often 59.6 µM), without a hit: at the highest dose activity, negative = inhibition, usual class: inhibitors. purified Giardia FBPA. A8B2U2. 290,000 tested, 0.71% active; note: potency is the fitted concentration of half-maximal effect; % is set by controls: 0 for no effect and ±100 for the full control effect; nearly all actives have a fitted effect of over 55% in size
#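 Giardia FBPA (40 nM reagent) was preincubated 10 min at RT with compound (up to 57.5 uM final), then substrate plus GAPDH/TPI/NAD/arsenate coupling system with diaphorase/resazurin was added; resorufin fluorescence (525/598 nm) was read after 20 min.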
# An asterisk follows results filed as active; ? = inconclusive; . = no result shown; [ ] = dose if it differs, or a comment. Only a selection was taken, and hits are over-represented in it overall. Unless noted, calls come from the whole dose curve; as a rule, active = well fitted curve in the direction sought with a large enough effect; inconclusive = small, poorly fitted or top-dose-only effect, or another doubt; inactive = no such curve, though single readings can be large; an effect the other way counts as inactive or inconclusive.
SMILES,Shiga inhibitor,LmPK inhibitor,Tb PYK inh,Sm TGR block,Cycloheximide cs,FBPA Giardia inh
Cc1ccc(Nc2nc(N)c3ccccc3n2)cc1C,37*,-17%,5%,113%,20*,?
CCC1CSC(Nc2ccc(C(=O)/C=C/c3cccc(C)c3)cc2)=N1 (stereo not drawn),-2,-5%,1%,10%,13*,0%
O=C(N/N=C/C(Cl)=C/c1ccc([N+](=O)[O-])cc1)C(=O)Nc1ccccc1C(=O)O,14,-15%,-11%,14µM*,4,0%
CCCCON1C(=O)c2cccc3cccc(c23)C1=O,41*,-3%,1%,4%,15*,24%
CCOc1ccccc1CNc1ncnc2onc(-c3ccc(F)cc3)c12,.,.,6%,3%,.,.
Nc1ccc2nc(-c3ccc(Cl)cc3)[nH]c2c1,97*,-2%,0%,-2%,62*,-22%
Cc1c(C(=O)N(Cc2ccccc2F)C2CCS(=O)(=O)C2)oc2ccc(F)cc12 (stereo not drawn),.,.,3%,2%,.,.
C=CCn1nc(C(=O)N2CCOCC2)cc1-c1sc(NC(=O)c2ccccc2)nc1C,.,.,-2%,.,.,.
Cc1c(C(=O)N/N=C/c2ccccc2)[nH]c2ccc(Cl)cc12,41*,2%,-1%,-1%,27*,3%
CCOC(=O)c1[nH]c2ccccc2c1NC(=S)Nc1cccc(C)c1C,33,-9%,-10%,-16%,29*,-2%
O=C(c1ccc(Nc2nccc(-c3cc4ccccc4s3)n2)cc1)N1CCC(N2CCCC2)CC1,-16,.,.,.,-18,-10%
CCc1nonc1NC(=O)c1oc2ccccc2c1C,24,-2%,-2%,2%,36*,.
CC1CCN(c2nn3c(=O)c(C(=O)NC(C)C)cnc3s2)CC1,.,.,-6%,48%,.,.
COc1ccc(C(O)(CCN2CCCCC2)C2CCCCC2)cc1 (stereo not drawn),-6,0%,-1%,1.4µM*,-3,-2%
CO[C@@H]1COC(=O)[C@H](COCc2ccccc2)NC(=O)C/C=C\[C@@H](C)[C@H](OC)COC(=O)[C@@H](C)NC(=O)C/C=C\[C@H]1C,.,.,.,.,.,1%[12.9 µM]
COc1ccc(S(=O)(=O)N2CCC(c3cc(-c4cccc5ccccc45)n[nH]3)CC2)cc1,-8,4%,-5%,-2%,-2,-4%
COC(=O)c1ccccc1NC1CC(=O)N(c2c(C)cccc2C)C1=O (stereo not drawn),-16,3%,-4%,7.1µM*,8,-3%
O=C(NC1CCCCC1)C(=S)NC1CCCCC1,-1,1%,.,.,1,-1%
O=C(N/N=C/c1ccsc1)c1cc2ccccc2o1,41*,0%,-7%,5%,62*,-14%
CCOC(=O)Nc1ccc(Oc2ccccc2)cc1,121*,0%,-4%,18%,36*,-6%
O=c1c(-c2ccco2)[n+]([O-])c2ccccc2n1OCc1ccccc1,4,-2%,-1%,10µM*,11,?
c1ccc(-c2nnc(-c3ccccn3)nn2)nc1,.,.,-9%,.,.,.
CNC(=O)/C(=C\c1ccco1)NC(=O)c1ccco1,-24,0%,-1%,?,2,6%
COc1cccc2cc(C(=O)C3=C(O)C(=O)N(CCN4CCOCC4)C3c3cccc(Cl)c3)oc12 (stereo not drawn),-8,-16%,5%,-12%,-6,.
C/C(=N/NC(=O)c1ccc2c(c1)OCO2)c1ccc(Br)s1,49*,13%,-1%,5%,16,2%
CC1(C)N(O)C(c2ccc(C(=O)O)cc2)=[N+]([O-])C1(C)C,.,.,.,.,.,40µM*
CCN(CC)C(=O)c1cccc(-c2csc(C(O)c3cccc(Cl)c3)n2)c1 (stereo not drawn),.,.,-14%,.,.,.
CS(=O)(=O)Nc1nc2ccccc2[nH]1,-3,-4%,5%,-15%,4,2%
Cn1cc(S(=O)(=O)CC(=O)N2CCc3ccccc32)c2ccccc21,13,12%,4%,-9%,-3,-27%
CCN(CC)C(=O)COc1ccc2c3c(c(=O)oc2c1C)CCCC3,22,1%,-3%,-5%,-3,0%
